Assay results from the supplement of paper PMC10849652.
The full data set covers some 7,900 targets. This sample favours those with a hit. About 0.6% of all pairs of compound and target were hits.

Tests used:
Assay in all cases: log2 fold change, soluble protein after heating vs DMSO (PISA); higher = thermal stabilisation; K562 cells, 10 uM, 30 min; active = over 0.2 and 3.5 SD of the protein, either way, in both replicates (recomputed)
saracatinib = compound: CN1CCN(CCOc2cc(OC3CCOCC3)c3c(Nc4c(Cl)ccc5c4OCO5)ncnc3c2)CC1 [saracatinib]
In short: (§1)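 K562 cells at 2×10^6 cells/mL were treated with 10 μM compound for 30 min. Aliquots were heated for 3 min across 48°C-58°C, pooled, and extracted in PBS with 0.5% NP-40 at 4°C; soluble protein was the supernatant after 21,000xg for 90 min. Soluble protein was quantified by TMTpro 16plex LC-MS/MS with channel sums equalised, and reported as log2 fold change in thermal stability against DMSO controls, with values from duplicates.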

sotrastaurin = compound: CN1CCN(c2nc(C3=C(c4c[nH]c5ccccc45)C(=O)NC3=O)c3ccccc3n2)CC1 [sotrastaurin]
In short: as §1

alvocidib = compound: CN1CC[C@H](c2c(O)cc(O)c3c(=O)cc(-c4ccccc4Cl)oc23)[C@H](O)C1 [alvocidib]
In short: as §1

Tubastatin A = compound: CN1CCc2c(c3ccccc3n2Cc2ccc(C(=O)NO)cc2)C1 [Tubastatin A]
In short: as §1

[1] = compound: CNC(=O)C1=CC=CC=C1NC2=NC(=NC=C2Cl)NC3=C(C=C(C=C3)N4CCOCC4)OC
In short: as §1

defactinib = compound: CNC(=O)c1ccc(Nc2ncc(C(F)(F)F)c(NCc3nccnc3N(C)S(C)(=O)=O)n2)cc1 [defactinib]
In short: as §1

rucaparib = compound: CNCc1ccc(-c2[nH]c3cc(F)cc4c3c2CCNC4=O)cc1 [rucaparib]
In short: as §1

[2] = compound: CNc1nc(-c2ccc3c(N)n[nH]c3c2)cc(N2C[C@@H](C(=O)NC3CCCCC3)CC[C@H]2C)n1
In short: as §1

encorafenib = compound: COC(=O)N[C@@H](C)CNc1nccc(-c2cn(C(C)C)nc2-c2cc(Cl)cc(NS(C)(=O)=O)c2F)n1 [encorafenib]
In short: as §1

[3] = compound: COC(=O)[C@H](CCSC)NC(=O)C1=C(C=C(C=C1)NC[C@H](CS)N)C2=CC=CC=C2
In short: as §1

[4] = compound: COC1=CC=C(C=C1)CN2C=CC3=C2C=C(C=C3)C(=O)NO
In short: as §1

filanesib = compound: CON(C)C(=O)N1N=C(c2cc(F)ccc2F)S[C@@]1(CCCN)c1ccccc1 [filanesib]
In short: as §1

zotarolimus = compound: CO[C@H]1C[C@@H]2CC[C@@H](C)[C@@](O)(O2)C(=O)C(=O)N2CCCC[C@H]2C(=O)O[C@H]([C@H](C)C[C@@H]2CC[C@H](n3cnnn3)[C@H](OC)C2)CC(=O)[C@H](C)/C=C(\C)[C@@H](O)[C@@H](OC)C(=O)[C@H](C)C[C@H](C)/C=C/C=C/C=C/1C [zotarolimus]
In short: as §1

idasanutlin = compound: COc1cc(C(=O)O)ccc1NC(=O)[C@@H]1N[C@@H](CC(C)(C)C)[C@](C#N)(c2ccc(Cl)cc2F)[C@H]1c1cccc(Cl)c1F [idasanutlin]
In short: as §1

alisertib = compound: COc1cc(Nc2ncc3c(n2)-c2ccc(Cl)cc2C(c2c(F)cccc2OC)=NC3)ccc1C(=O)O [alisertib]
In short: as §1

[5] = compound: COc1cc2nc(-c3cc(F)ccc3O)nc(N[C@@H]3CNC[C@H]3C(C)(C)O)c2cc1OC
In short: as §1

gefitinib = compound: COc1cc2ncnc(Nc3ccc(F)c(Cl)c3)c2cc1OCCCN1CCOCC1 [gefitinib]
In short: as §1

[6] = compound: COc1cccc2cc(-c3nc([C@H]4CC[C@H](C(=O)O)CC4)n4ncnc(N)c34)[nH]c12
In short: as §1

lapatinib = compound: CS(=O)(=O)CCNCc1ccc(-c2ccc3ncnc(Nc4ccc(OCc5cccc(F)c5)c(Cl)c4)c3c2)o1 [lapatinib]
In short: as §1

pictilisib = compound: CS(=O)(=O)N1CCN(Cc2cc3nc(-c4cccc5[nH]ncc45)nc(N4CCOCC4)c3s2)CC1 [pictilisib]
In short: as §1

Measured: log2 fold change

HOOK3 (UniProt Q86VS8)
inactive: saracatinib -0.016 | sotrastaurin -0.166 | alvocidib 0.003 | Tubastatin A -0.019 | [1] 0.013 | defactinib -0.005 | rucaparib -0.063 | [2] -0.008 | encorafenib 0.022 | [3] -0.007 | [4] -0.074 | filanesib -0.108 | zotarolimus 0.001 | idasanutlin 0.036 | alisertib 0.07 | [5] 0.014 | gefitinib -0.006 | [6] 0.018 | lapatinib 0.032 | pictilisib -0.021

GTF2B (UniProt Q00403)
UniProt Q00403, sequence (Q00403 whole entry, looked up): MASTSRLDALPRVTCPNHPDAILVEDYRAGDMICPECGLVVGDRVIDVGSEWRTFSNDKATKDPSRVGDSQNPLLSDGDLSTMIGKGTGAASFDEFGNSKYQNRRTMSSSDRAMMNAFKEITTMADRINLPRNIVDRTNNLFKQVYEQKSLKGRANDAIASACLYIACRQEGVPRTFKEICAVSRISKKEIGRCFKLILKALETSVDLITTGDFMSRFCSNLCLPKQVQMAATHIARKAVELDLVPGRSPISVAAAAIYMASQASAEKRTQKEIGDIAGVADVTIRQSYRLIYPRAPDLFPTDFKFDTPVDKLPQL
inactive: saracatinib -0.155 | sotrastaurin -0.103 | alvocidib -0.22 | Tubastatin A 0.135 | [1] -0.013 | defactinib -0.144 | rucaparib -0.017 | [2] 0.026 | encorafenib 0.023 | [3] -0.01 | [4] 0.046 | filanesib -0.018 | zotarolimus 0.054 | idasanutlin -0.085 | alisertib -0.037 | [5] -0.001 | gefitinib 0.02 | [6] -0.006 | lapatinib -0.047 | pictilisib -0.025

GNL1 (UniProt P36915)
inactive: saracatinib 0.013 | sotrastaurin 0.013 | alvocidib -0.038 | Tubastatin A 0.018 | [1] 0.009 | defactinib 0.023 | rucaparib -0.039 | [2] 0.016 | encorafenib 0.021 | [3] -0.011 | [4] 0.047 | filanesib -0.066 | zotarolimus 0.049 | idasanutlin -0.056 | alisertib -0.107 | [5] 0.039 | gefitinib 0.031 | [6] 0.061 | lapatinib 0.011 | pictilisib 0.04

HADHB (UniProt P55084)
UniProt P55084, sequence (P55084 whole entry, looked up): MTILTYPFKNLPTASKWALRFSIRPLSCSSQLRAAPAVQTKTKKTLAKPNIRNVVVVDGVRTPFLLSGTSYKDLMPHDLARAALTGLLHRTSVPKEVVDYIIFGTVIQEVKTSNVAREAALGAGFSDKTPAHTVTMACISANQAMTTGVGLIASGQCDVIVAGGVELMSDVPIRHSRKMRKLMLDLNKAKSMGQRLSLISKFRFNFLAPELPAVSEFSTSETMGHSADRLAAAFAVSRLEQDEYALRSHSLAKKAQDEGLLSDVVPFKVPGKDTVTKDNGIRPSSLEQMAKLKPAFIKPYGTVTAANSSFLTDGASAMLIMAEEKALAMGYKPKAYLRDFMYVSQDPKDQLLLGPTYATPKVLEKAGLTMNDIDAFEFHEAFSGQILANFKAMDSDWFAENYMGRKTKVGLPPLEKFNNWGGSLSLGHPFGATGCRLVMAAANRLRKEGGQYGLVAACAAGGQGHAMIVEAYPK
active: [2] 0.62
inactive: saracatinib -0.111 | sotrastaurin 0.011 | alvocidib -0.283 | Tubastatin A 0.027 | [1] 0.064 | defactinib -0.18 | rucaparib 0.131 | encorafenib 0.001 | [3] -0.223 | [4] 0.248 | filanesib 0.094 | zotarolimus 0.038 | idasanutlin -0.263 | alisertib -0.026 | [5] 0.217 | gefitinib 0.17 | [6] -0.085 | lapatinib 0.086 | pictilisib 0.383

HK2 (UniProt P52789)
UniProt P52789, sequence (P52789 whole entry, looked up): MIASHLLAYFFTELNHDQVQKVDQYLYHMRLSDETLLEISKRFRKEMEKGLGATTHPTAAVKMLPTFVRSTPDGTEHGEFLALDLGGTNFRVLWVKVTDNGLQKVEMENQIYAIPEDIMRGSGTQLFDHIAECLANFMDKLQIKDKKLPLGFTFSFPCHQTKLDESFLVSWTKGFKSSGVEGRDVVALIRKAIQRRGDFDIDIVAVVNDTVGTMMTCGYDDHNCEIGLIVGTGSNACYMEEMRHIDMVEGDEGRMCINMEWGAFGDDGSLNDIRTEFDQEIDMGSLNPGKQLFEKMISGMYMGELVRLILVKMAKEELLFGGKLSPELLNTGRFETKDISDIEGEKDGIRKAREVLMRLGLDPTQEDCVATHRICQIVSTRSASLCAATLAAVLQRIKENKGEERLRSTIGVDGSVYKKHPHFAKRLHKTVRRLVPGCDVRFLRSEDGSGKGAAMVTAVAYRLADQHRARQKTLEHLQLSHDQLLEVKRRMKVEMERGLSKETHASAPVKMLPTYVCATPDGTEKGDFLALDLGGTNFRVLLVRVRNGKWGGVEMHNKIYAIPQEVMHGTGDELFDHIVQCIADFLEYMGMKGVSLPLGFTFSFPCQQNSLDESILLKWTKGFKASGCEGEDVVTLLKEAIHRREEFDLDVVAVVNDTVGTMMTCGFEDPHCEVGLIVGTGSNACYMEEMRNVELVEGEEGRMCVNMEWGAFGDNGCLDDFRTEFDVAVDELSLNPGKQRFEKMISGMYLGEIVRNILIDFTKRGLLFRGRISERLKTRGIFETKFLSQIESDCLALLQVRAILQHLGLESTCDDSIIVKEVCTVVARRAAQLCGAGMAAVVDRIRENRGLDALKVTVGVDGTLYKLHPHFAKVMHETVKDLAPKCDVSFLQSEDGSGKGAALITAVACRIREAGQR
inactive: saracatinib 0.008 | sotrastaurin -0.075 | alvocidib -0.054 | Tubastatin A -0.006 | defactinib -0.08 | rucaparib -0.011 | [2] -0.045 | encorafenib 0.026 | [3] -0.005 | [4] 0.035 | filanesib 0.031 | zotarolimus 0.03 | idasanutlin -0.064 | alisertib -0.124 | [5] 0.097 | gefitinib -0.07 | [6] 0.005 | lapatinib -0.206
active: [1] -0.334 | pictilisib -0.353

GTF3C4 (UniProt Q9UKN8)
inactive: saracatinib 0.06 | sotrastaurin 0.021 | alvocidib -0.03 | Tubastatin A -0.009 | [1] -0.005 | defactinib -0.081 | rucaparib 0.029 | [2] -0.001 | encorafenib 0.043 | [3] -0.01 | [4] -0.038 | filanesib 0.034 | zotarolimus 0.019 | idasanutlin -0.003 | alisertib -0.032 | [5] 0.007 | gefitinib 0.058 | [6] -0.011 | lapatinib 0.029 | pictilisib 0.028

GCLM (UniProt P48507)
inactive: saracatinib 0.012 | sotrastaurin -0.055 | alvocidib -0.126 | Tubastatin A 0.061 | [1] 0.155 | defactinib -0.151 | rucaparib 0.033 | [2] -0.045 | encorafenib 0.048 | [3] -0.042 | [4] 0.066 | filanesib -0.004 | zotarolimus 0.071 | idasanutlin -0.124 | alisertib -0.003 | [5] 0.026 | gefitinib 0.06 | [6] -0.057 | lapatinib 0.011 | pictilisib 0.046

GOLGB1 isoform 2 (UniProt Q14789)
active: filanesib 0.337
inactive: saracatinib -0.056 | sotrastaurin -0.121 | alvocidib 0.124 | Tubastatin A 0.029 | [1] 0.048 | defactinib 0 | rucaparib 0.02 | [2] -0.001 | encorafenib -0.04 | [3] 0.003 | [4] -0.16 | zotarolimus -0.04 | idasanutlin 0.066 | alisertib -0.069 | [5] 0.072 | gefitinib -0.02 | [6] -0.051 | lapatinib 0.046 | pictilisib 0.066

GSTO1 (UniProt P78417)
UniProt P78417, sequence (P78417 whole entry, looked up): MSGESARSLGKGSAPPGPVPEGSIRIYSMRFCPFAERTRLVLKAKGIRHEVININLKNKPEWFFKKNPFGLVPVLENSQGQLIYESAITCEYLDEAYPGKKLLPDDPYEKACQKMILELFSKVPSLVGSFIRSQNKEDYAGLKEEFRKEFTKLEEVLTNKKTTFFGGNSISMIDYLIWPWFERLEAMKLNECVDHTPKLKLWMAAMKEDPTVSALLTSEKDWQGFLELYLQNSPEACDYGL
inactive: saracatinib 0.027 | sotrastaurin 0.094 | alvocidib -0.016 | Tubastatin A -0.021 | [1] -0.034 | defactinib 0.001 | rucaparib -0.09 | [2] -0.004 | encorafenib 0.001 | [3] 0 | [4] -0.015 | filanesib -0.031 | zotarolimus -0.017 | idasanutlin -0.037 | alisertib -0.063 | [5] -0.048 | gefitinib -0.001 | [6] 0.021 | lapatinib 0.02 | pictilisib -0.033

IFT80 isoform 3 (UniProt Q9P2H3)
inactive: saracatinib -0.016 | sotrastaurin 0.029 | alvocidib -0.091 | Tubastatin A 0.094 | [1] 0.01 | defactinib -0.023 | rucaparib 0.029 | [2] -0.007 | encorafenib 0.056 | [3] 0.014 | [4] -0.128 | filanesib -0.043 | zotarolimus 0.003 | idasanutlin -0.066 | alisertib -0.039 | [5] 0.01 | gefitinib -0.07 | [6] 0.04 | lapatinib -0.038 | pictilisib 0.034

FANCI (UniProt Q9NVI1)
UniProt Q9NVI1, sequence (Q9NVI1 whole entry, looked up): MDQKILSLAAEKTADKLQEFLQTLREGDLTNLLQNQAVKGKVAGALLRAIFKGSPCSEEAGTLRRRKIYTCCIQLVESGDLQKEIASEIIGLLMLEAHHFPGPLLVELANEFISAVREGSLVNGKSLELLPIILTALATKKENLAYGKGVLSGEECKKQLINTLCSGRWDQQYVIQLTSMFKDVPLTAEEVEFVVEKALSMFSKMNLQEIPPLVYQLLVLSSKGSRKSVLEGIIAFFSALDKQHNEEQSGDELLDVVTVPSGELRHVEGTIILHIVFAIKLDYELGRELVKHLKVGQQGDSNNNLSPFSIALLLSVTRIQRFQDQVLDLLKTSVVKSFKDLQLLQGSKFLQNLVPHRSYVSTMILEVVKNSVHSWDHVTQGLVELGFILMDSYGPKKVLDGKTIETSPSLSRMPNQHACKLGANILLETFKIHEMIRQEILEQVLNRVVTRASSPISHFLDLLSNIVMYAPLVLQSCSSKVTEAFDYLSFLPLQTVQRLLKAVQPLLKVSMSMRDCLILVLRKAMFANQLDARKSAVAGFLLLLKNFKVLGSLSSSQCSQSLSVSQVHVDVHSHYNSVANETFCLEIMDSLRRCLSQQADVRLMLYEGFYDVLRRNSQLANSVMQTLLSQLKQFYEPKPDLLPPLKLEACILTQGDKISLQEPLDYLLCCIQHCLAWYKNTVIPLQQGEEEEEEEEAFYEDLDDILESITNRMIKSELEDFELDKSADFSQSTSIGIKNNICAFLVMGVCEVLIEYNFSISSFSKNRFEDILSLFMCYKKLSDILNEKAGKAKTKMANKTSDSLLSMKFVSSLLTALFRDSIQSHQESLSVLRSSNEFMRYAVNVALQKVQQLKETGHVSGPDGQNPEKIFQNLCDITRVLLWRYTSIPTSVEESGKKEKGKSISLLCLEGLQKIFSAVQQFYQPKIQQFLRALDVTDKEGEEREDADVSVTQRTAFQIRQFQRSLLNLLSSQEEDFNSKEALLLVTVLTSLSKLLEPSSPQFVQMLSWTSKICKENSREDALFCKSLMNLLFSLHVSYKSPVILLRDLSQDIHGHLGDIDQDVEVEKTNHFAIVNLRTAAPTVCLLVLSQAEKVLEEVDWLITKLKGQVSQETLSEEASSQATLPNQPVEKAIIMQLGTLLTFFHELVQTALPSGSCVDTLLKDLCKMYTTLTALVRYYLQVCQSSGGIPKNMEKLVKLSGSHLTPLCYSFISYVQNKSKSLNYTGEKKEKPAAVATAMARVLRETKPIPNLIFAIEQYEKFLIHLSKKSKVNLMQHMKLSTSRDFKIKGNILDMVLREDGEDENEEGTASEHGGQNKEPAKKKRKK
inactive: saracatinib -0.022 | sotrastaurin -0.099 | alvocidib -0.13 | Tubastatin A -0.103 | [1] -0.111 | defactinib -0.179 | rucaparib 0.041 | [2] -0.002 | encorafenib 0.003 | [3] -0.02 | [4] 0.004 | filanesib -0.189 | zotarolimus -0.01 | idasanutlin -0.014 | alisertib -0.015 | [5] -0.113 | gefitinib -0.034 | [6] 0.033 | lapatinib 0.001 | pictilisib 0

GAGE12F (UniProt P0CL80)
UniProt P0CL80, sequence (P0CL80 whole entry, looked up): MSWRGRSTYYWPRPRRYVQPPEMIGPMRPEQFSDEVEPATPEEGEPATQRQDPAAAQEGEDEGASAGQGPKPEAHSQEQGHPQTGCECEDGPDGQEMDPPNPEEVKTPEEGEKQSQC
inactive: saracatinib 0.007 | sotrastaurin 0.053 | alvocidib 0.052 | Tubastatin A 0.009 | [1] -0.081 | defactinib 0.095 | rucaparib 0.033 | [2] -0.051 | encorafenib -0.031 | [3] -0.02 | [4] -0.007 | filanesib 0.02 | zotarolimus -0.054 | idasanutlin 0.055 | alisertib -0.312 | [5] -0.02 | gefitinib -0.03 | [6] 0.123 | lapatinib -0.028 | pictilisib 0.108

FAM91A1 (UniProt Q658Y4)
UniProt Q658Y4, sequence (Q658Y4 whole entry, looked up): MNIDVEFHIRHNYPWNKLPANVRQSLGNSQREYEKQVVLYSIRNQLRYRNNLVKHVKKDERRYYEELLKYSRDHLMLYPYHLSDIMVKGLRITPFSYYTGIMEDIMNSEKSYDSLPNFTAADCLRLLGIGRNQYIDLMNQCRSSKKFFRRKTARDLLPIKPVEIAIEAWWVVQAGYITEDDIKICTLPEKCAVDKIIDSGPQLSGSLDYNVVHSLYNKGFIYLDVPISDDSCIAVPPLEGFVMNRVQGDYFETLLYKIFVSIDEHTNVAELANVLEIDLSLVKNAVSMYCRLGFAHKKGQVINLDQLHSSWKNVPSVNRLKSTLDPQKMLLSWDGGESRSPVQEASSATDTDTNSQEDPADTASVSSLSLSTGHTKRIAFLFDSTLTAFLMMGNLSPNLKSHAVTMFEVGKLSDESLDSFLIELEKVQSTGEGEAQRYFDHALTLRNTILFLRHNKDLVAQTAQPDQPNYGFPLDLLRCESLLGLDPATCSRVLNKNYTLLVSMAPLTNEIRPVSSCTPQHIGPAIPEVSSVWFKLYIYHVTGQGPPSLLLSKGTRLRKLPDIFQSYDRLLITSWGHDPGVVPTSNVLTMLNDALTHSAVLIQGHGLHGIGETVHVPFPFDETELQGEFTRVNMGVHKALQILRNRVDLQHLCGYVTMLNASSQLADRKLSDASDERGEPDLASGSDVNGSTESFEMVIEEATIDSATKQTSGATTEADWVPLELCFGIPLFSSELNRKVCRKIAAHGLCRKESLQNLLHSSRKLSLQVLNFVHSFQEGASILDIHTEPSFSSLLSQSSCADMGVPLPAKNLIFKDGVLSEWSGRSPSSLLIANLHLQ
inactive: saracatinib 0.055 | sotrastaurin -0.049 | alvocidib -0.037 | Tubastatin A 0.005 | [1] 0.059 | defactinib 0 | rucaparib -0.015 | [2] 0.002 | encorafenib 0.05 | [3] -0.025 | [4] -0.081 | filanesib -0.059 | zotarolimus 0.029 | idasanutlin -0.044 | alisertib -0.076 | [5] -0.003 | gefitinib -0.013 | [6] 0.035 | lapatinib 0.045 | pictilisib -0.047

FEN1 (UniProt P39748)
inactive: saracatinib -0.087 | sotrastaurin -0.028 | alvocidib -0.099 | Tubastatin A 0.116 | [1] -0.092 | defactinib -0.139 | rucaparib -0.128 | [2] 0.183 | encorafenib 0.054 | [3] -0.087 | [4] 0.06 | filanesib -0.215 | zotarolimus 0.027 | idasanutlin -0.099 | alisertib 0.019 | [5] 0.039 | gefitinib -0.029 | [6] 0.096 | lapatinib -0.098 | pictilisib -0.005

HADHA (UniProt P40939)
inactive: saracatinib -0.102 | sotrastaurin 0.032 | alvocidib -0.238 | Tubastatin A 0.05 | [1] 0.044 | defactinib -0.19 | rucaparib 0.177 | encorafenib -0.024 | [3] -0.191 | [4] 0.267 | filanesib 0.082 | zotarolimus 0.081 | idasanutlin -0.321 | alisertib -0.035 | [5] 0.155 | gefitinib 0.209 | [6] -0.088 | lapatinib 0.148 | pictilisib 0.425
active: [2] 0.595

GLS (UniProt O94925)
UniProt O94925, sequence (O94925 whole entry, looked up): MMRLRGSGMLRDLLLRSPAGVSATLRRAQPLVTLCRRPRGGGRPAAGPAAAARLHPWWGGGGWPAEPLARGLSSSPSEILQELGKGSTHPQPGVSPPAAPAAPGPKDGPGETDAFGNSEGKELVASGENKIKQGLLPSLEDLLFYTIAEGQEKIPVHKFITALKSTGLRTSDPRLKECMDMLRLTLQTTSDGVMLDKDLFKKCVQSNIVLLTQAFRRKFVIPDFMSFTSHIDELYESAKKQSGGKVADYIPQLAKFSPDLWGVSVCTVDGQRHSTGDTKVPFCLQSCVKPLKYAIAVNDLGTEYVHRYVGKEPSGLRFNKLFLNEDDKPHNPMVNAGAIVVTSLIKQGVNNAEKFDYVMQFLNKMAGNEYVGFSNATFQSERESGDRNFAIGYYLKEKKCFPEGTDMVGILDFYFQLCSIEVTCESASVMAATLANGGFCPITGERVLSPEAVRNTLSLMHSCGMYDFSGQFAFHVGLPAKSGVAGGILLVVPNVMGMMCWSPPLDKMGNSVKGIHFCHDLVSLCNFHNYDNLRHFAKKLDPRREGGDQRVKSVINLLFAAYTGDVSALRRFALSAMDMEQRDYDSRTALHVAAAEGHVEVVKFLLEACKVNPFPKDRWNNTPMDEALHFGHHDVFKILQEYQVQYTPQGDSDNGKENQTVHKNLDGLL
inactive: saracatinib 0.039 | sotrastaurin -0.023 | alvocidib -0.147 | Tubastatin A 0.021 | [1] -0.031 | defactinib -0.167 | rucaparib 0.002 | [2] -0.092 | encorafenib 0.017 | [3] -0.093 | [4] 0.009 | filanesib 0.029 | zotarolimus 0.027 | idasanutlin -0.192 | alisertib 0.143 | [5] 0.22 | gefitinib 0.033 | [6] -0.009 | lapatinib -0.052 | pictilisib 0.049
